SMN2 splice up = SMN2 splice variant enhancement. HEK293 SMN2-luciferase splicing reporter, luminescence, 30-36 h. Potency, µM (series often up to 46.1 µM), for the others: at the top dose activity change, positive = activation, usual class: activators. hit rate 2.8% among 210,000. AID 1458; also: % of control where 0% means no effect; nearly all actives have a fitted effect of over 55% in size
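HEK293 cells carry an SMN2 […]–luciferase reporter in which exon 7 inclusion puts luciferase in frame. Cells were plated 10-12 h before compound addition, then incubated 30-36 h at 37C. ONE-Glo luminescence was read; sodium butyrate at 4.5 mM final served as control.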
NPC1 promoter act = NPC1 promoter activation; Huh7 NPC1 promoter luciferase reporter, 24 h; Potency, µM (doses to about 9.22 µM), for inactives: top-dose activation, hits mostly activators; hit rate 2.4% among 320,000; also: % of control where 0% means no effect; nearly all actives have a fitted effect of over 60% in size
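Cells: Huh7 expressing luciferase under the NPC1 promoter, 1500/well. Seeded 2 h, compound added, incubated 24 h at 37 °C. Luciferase reagent, 10 min ambient, then luminescence.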
ELG1 genotoxic = induces genotoxicity in HEK293T cells with luciferase-tagged ELG1 | hit rate 1.3% among 330,000 | HEK293T ELG1-luciferase reporter, luminescence, 16 h | Potency, µM (top dose mostly 46 µM), for the others: at the highest dose activity change, positive = activation, most hits filed as activators; also: % of control where 0% means no effect; nearly all actives have a fitted effect of over 60% in size
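Cells (2,000/well) expressing the ELG1-luciferase fusion are dosed by pin tool and kept 16 hr at 37 °C, 5% CO2. Signal comes from ONE-Glo luciferase reagent after 30 min at room temperature.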
ELG1 repair inh = inhibitors of ELG1-dependent DNA repair in HEK293T cells. AID 504467. HEK293T ELG1-luciferase reporter, luminescence, 16 h; DNA damage induced by 5-fluorouridine. hit rate 2.3% among 330,000. Potency, µM (doses to about 46.1 µM), inactives show top-dose activity change, negative = inhibition, actives largely listed as inhibitors; also: % is scaled to controls: 0 for no effect and ±100 for the full control effect; nearly all actives have a fitted effect of over 55% in size
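Overnight (16 hr) co-exposure of 2,000 cells/well to 5-fluorouridine and compound at 37 °C preceded detection. Luciferase was quantified via ONE-Glo luminescence; loss of signal denotes inhibition.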
FLuc counter = firefly luciferase modulation, counter-screen for miR-21 project. AID 588342. purified FLuc, Km substrates, luminescence inhibition. P08659. hit rate 6.9% among 360,000. Potency, µM (series often up to 57.5 µM), for inactives: at the top dose activity change, negative = inhibition, usual class: inhibitors;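 also: plate controls were vehicle for no effect and reference inhibitor for full effect; nearly all actives have a fitted effect of over 55% in size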
Target sequence (P08659 whole entry, looked up): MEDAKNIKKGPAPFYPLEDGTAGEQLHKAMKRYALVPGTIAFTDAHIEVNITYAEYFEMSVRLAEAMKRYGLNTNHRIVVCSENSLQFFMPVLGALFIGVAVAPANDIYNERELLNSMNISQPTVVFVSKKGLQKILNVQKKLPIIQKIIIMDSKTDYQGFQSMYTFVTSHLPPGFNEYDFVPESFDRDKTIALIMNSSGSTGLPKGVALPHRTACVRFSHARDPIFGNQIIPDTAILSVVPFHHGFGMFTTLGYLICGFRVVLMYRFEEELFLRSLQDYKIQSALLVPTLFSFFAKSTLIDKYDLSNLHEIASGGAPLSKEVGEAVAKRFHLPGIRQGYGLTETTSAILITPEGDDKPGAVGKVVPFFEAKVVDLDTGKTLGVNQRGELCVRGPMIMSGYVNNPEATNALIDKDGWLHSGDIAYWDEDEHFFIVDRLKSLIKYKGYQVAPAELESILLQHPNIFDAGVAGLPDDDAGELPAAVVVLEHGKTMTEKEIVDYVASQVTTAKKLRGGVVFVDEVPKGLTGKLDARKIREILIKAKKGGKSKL
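Purified P. pyralis luciferase, 10 nM final, with Km-level 10 uM D-luciferin and 10 uM ATP in 50 mM Tris acetate pH 7.5, 10 mM Mg acetate, 0.01% Tween-20, 0.05% BSA; 6-point qHTS titration about 60 µM downward; luminescence read.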
Rab9 promoter act = Rab9 promoter activation. hit rate 2.8% among 320,000. Potency, µM (doses to about 9.22 µM), without a hit: top-dose activation, negative = inhibition, usual class: activators. Huh7 Rab9 promoter-luciferase reporter, luminescence, 24 h; also: % of control where 0% means no effect; nearly all actives have a fitted effect of over 60% in size
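Stable Rab9-luc Huh7, 1500 cells/well, 2 h settle; cmpd in DMSO, 24 h, 37 °C/5% CO2; luciferase reagent 10 min RT; luminescence.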
* marks the source's active call; other numbers are inactive results; ! = repeats disagree. Rows were chosen to be rich in hits. Some 9.3% of all compounds tested hit in one or more screens of this group. Calls follow the shape of the dose curve; as a rule, active = well fitted curve in the direction sought with a large enough effect; inconclusive = small, poorly fitted or top-dose-only effect, or another doubt; inactive = no such curve, though single readings can be large; an effect the other way counts as inactive or inconclusive. Potency is read from the fitted curve at half-maximal effect.

O=C(COc1ccc2ccccc2c1Br)N1CCN(c2ccccn2)CC1 was read as SMN2 splice up -36%, NPC1 promoter act -4%, ELG1 genotoxic -5%, ELG1 repair inh inconclusive, FLuc counter -10% and Rab9 promoter act -3%.
For c1csc(-c2cn3ccc4ccccc4c3n2)c1 the results were NPC1 promoter act -29%, ELG1 genotoxic -24%, ELG1 repair inh 16µM*, FLuc counter -2% and Rab9 promoter act -35%.
Screening Cn1cc(Br)c(C(=O)Nc2sc3c(c2C(N)=O)CCCC3)n1 returned NPC1 promoter act 7%, ELG1 genotoxic 11%, ELG1 repair inh inconclusive, FLuc counter 3µM* and Rab9 promoter act inconclusive.
COc1cc(/C=C2\C(=O)N(CCC#N)N=C2C)ccc1OCC(=O)Nc1ccccc1 was read as SMN2 splice up 16%, NPC1 promoter act 2%, ELG1 genotoxic inconclusive, ELG1 repair inh inconclusive, FLuc counter 11µM* and Rab9 promoter act 2%.
`O=c1oc2ccccc2cc1-c1cn2cc(Cc3ccc(Br)cc3)sc2n1` gave SMN2 splice up 5% and FLuc counter -16%.
`Cc1ccc(Nc2nc(CSc3nnnn3C)cs2)cc1` gave SMN2 splice up 11µM*, NPC1 promoter act 3.5µM*, ELG1 genotoxic inconclusive, ELG1 repair inh inconclusive, FLuc counter 3.4µM* and Rab9 promoter act 2.8µM*.
Screening O=C(CNC(=O)c1ccc(Cl)cc1)OCCN1C(=O)c2ccccc2C1=O returned NPC1 promoter act 0%, ELG1 genotoxic 2%, ELG1 repair inh 0%, FLuc counter 0% and Rab9 promoter act 1%.
Cc1ccc(C(=O)OCC(=O)Nc2ccc(S(N)(=O)=O)cc2)c(O)c1 was read as NPC1 promoter act -5%, ELG1 genotoxic -2%, ELG1 repair inh -6%, FLuc counter 0% and Rab9 promoter act -4%.
Screening Brc1ccc(-c2ccc(C3Nc4cccc5cccc(c45)N3)o2)cc1 returned NPC1 promoter act -3%, ELG1 genotoxic -2%, ELG1 repair inh 14%, FLuc counter -5% and Rab9 promoter act 4%.
`Cc1cccc(CSc2nc3ccncc3n2CC(=O)Nc2ccc(C)c(C)c2)c1` gave SMN2 splice up 5%, NPC1 promoter act 5%, ELG1 genotoxic -1%, ELG1 repair inh inconclusive, FLuc counter inconclusive and Rab9 promoter act 19%.
Screening O=c1[nH]c(N/N=C\c2ccc3c(c2)OCO3)nc2ccccc12 returned SMN2 splice up 8.9µM*, NPC1 promoter act 0.79µM*, ELG1 genotoxic inconclusive, ELG1 repair inh inconclusive, FLuc counter 3.8µM* and Rab9 promoter act 0.56µM*.
For C=CCSc1n[nH]c(-c2ccc(OCCCC)cc2)n1 the results were SMN2 splice up inconclusive, NPC1 promoter act inconclusive, ELG1 genotoxic 18µM*, ELG1 repair inh inconclusive, FLuc counter 15µM* and Rab9 promoter act inconclusive.
`COc1ccc(Cl)cc1NC(=O)CCn1c(=O)oc2ccccc21` gave SMN2 splice up -9%, NPC1 promoter act -2%, ELG1 genotoxic 1%, ELG1 repair inh 1%, FLuc counter -1% and Rab9 promoter act 2%.
For CC(=O)c1cnc2nc(SCc3ccccc3)nn2c1C the results were NPC1 promoter act 4.5µM*, ELG1 genotoxic inconclusive, ELG1 repair inh inconclusive and Rab9 promoter act 3.5µM*.
For CN(C)c1ccc(CNc2ncc(Br)cc2Br)cc1 the results were SMN2 splice up 17%, NPC1 promoter act 19%, ELG1 genotoxic 11%, ELG1 repair inh inconclusive, FLuc counter 19µM* and Rab9 promoter act 7%.
COc1ccc(C(=O)/C=C(\C)Nc2ccc(NC(C)=O)cc2)cc1 was read as SMN2 splice up -17%, NPC1 promoter act inconclusive, ELG1 genotoxic 4%, ELG1 repair inh inconclusive, FLuc counter inconclusive and Rab9 promoter act 2.8µM*.

High-throughput results from PubChem BioAssay.
